Measured values from PubChem BioAssay (NCATS).
Records with an inconclusive call do not appear. The source made the active and inactive calls. Calls follow the shape of the dose curve; as a rule, active = well fitted curve in the direction sought with a large enough effect; inconclusive = small, poorly fitted or top-dose-only effect, or another doubt; inactive = no such curve, though single readings can be large; an effect the other way counts as inactive or inconclusive.

How the values were obtained:
[1] = HEK293 12hr Apoptosis Induction qHTS against the NCATS CANVASS Library (AID 1347361)
Procedure, shortened: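 Apoptosis in HEK293 was scored as caspase-3/7 luminescence following 12 h treatment with a compound concentration series in qHTS format.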

[2] = SDT Cancer Cell Toxicity qHTS against the NCATS CANVASS Library (AID 1347365); also: nearly all actives have a fitted effect of over 60% in size; also: potency is read from the fitted curve at half-maximal effect
Procedure, shortened: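 Cytotoxicity taken from CellTiterGlo ATP luminescence after 72 hr at 37C, 5% CO2. Canine glioma line SDT, 500 cells/well, treated at 11 concentrations; bortezomib dose series as control.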

[3] = G06 Cancer Cell Toxicity qHTS against the NCATS CANVASS Library (AID 1347368); also: nearly all actives have a fitted effect of over 60% in size; also: potency is read from the fitted curve at half-maximal effect
Procedure, shortened: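 Viability measured by CellTiterGlo ATP luminescence after 72 hr at 37C, 5% CO2. Canine G06 glioma cells plated at 500/well. Compounds tested as 11-point qHTS titrations.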

[4] = MCF7 Cancer Cell Toxicity qHTS against the NCATS CANVASS Library (AID 1347369); settings: MCF7 viability, ATP luminescence (CellTiter-Glo), 72 h; also: potency is read from the fitted curve at half-maximal effect
Procedure, shortened: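 Cytotoxicity is measured by ATP content: MCF7 cells at 500 per well receive an 11-point compound series and, after 72 hr at 37C, are lysed with CellTiterGlo for luminescence.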

[5] = J3T Cancer Cell Toxicity qHTS against the NCATS CANVASS Library (AID 1347371); settings: outcome: dose series up to 46.1 µM
Procedure, shortened: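 Cytotoxicity read as CellTiterGlo ATP luminescence after 72 h incubation (37C, 5% CO2) of J3T canine glioma cells (500/well) with an 11-point compound series.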

[6] = target: Nuclear receptor subfamily 1 group I member 3 (Homo sapiens) (UniProt Q14994); test: qHTS for Constitutive Androstane Receptor (CAR) Antagonist screened against the NCATS CANVASS Library (AID 1347372);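 also: cells stimulated with 50 nM CITCO agonist so inhibition reflects antagonism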
Chain of Nuclear receptor subfamily 1 group I member 3 (Homo sapiens) (Q14994 whole entry, looked up): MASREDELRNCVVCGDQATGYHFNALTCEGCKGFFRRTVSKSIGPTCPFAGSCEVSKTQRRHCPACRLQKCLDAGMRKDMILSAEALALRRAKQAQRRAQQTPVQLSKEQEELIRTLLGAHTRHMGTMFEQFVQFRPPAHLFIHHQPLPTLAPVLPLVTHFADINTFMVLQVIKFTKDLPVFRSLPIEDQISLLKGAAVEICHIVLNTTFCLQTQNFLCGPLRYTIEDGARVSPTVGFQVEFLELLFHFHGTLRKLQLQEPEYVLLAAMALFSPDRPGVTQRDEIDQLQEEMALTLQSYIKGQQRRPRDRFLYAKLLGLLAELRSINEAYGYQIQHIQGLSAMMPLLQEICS
Procedure, shortened: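 Antagonist mode: compound added alongside 50 nM CITCO to HepG2-hCAR-CYP2B6 reporter cells, 24hr at 37C. Viability by CellTiter-Fluor fluorescence, then CAR-driven luciferase by ONE-Glo luminescence.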

[7] = qHTS for Hypoxia signaling pathway (HIF-1) agonists against the NCATS CANVASS Library (AID 1347375)
Procedure, shortened: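 Beta-lactamase reporter under HRE control in ME-180 cells; compounds (11-point qHTS series) added after 5 hrs plating, then 17 hrs at 37C. FRET substrate read after 2 hr; same-well CellTiter-Glo luminescence gave viability and normalization.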

[8] = 10-beta competent E. coli microbial cell viability qHTS against the NCATS CANVASS Library (AID 1347376)
Procedure, shortened: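 Read-out: BacTiter-Glo ATP luminescence, taken 20 min after reagent addition. Beforehand, 10-beta competent E. coli at 0.2 OD had been incubated overnight at 37C with compounds at 11 concentrations.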

[9] = DH5-alpha competent E. coli microbial cell viability qHTS against the NCATS CANVASS Library (AID 1347377); settings: outcome: dose series up to 46.1 µM
Procedure, shortened: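 Bacterial viability as ATP-dependent luminescence (BacTiter-Glo), read after overnight 37 °C exposure of DH5-alpha competent E. coli to compounds in 11-point titration.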

[10] = qHTS for H2AX Agonists against the NCATS CANVASS Library (AID 1347378);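 also: phospho-H2AX S139 level in CHO-K1 lysates by TR-FRET emission ratio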; also: potency is read from the fitted curve at half-maximal effect
Procedure, shortened: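 Following overnight seeding, CHO-K1 cells are incubated with a concentration series of compound for 3 hr at 37C (final DMSO 0.76%). Cells are then lysed, detection antibodies added, and emission ratio 665/620 nm recorded after 24 hr at room temperature.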

[11] = qHTS for Inflammasome Signaling Inhibitors: IL-1-beta AlphaLISA screen against the NCATS CANVASS Library (AID 1347379); settings: outcome: dose series up to 57.5 µM;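 also: human THP-1 cells primed with LPS then triggered with ATP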
Procedure, shortened: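 Secreted IL-1B from human THP-1 cells quantified by AlphaLISA 16 hr after compound addition (final up to 57.5 uM). A 1 hr compound pretreatment preceded inflammasome activation with 250 ng/mL LPS plus 1.25 mM ATP (final).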

[12] = qHTS for Antimalaria activity screened against the NCATS CANVASS Library (AID 1347380); also: potency is read from the fitted curve at half-maximal effect; nearly all actives have a fitted effect of over 40% in size; settings: P. falciparum Dd2 growth, SYBR Green fluorescence, 72 h
Procedure, shortened: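 SYBR Green fluorescence at 485/535 nm was read 18 hr after lysis. This followed a 72 hr incubation at 37C in 5% O2, 5% CO2 of Dd2-infected erythrocytes (0.3% parasitemia, 2.5% final hematocrit) with compounds titrated over 11 concentrations.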

[13] = Inflammasome Signaling qHTS Counterscreen: IL-1-beta AlphaLISA counterscreen against the NCATS CANVASS Library (AID 1347381);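 also: cell-free check with purified IL-1β in medium and no THP-1 cells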
Procedure, shortened: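 Purified IL-1-beta (4 pg/well) + compound, 11-pt conc. series; acceptor beads 6 ug/mL + biotin-Ab 0.6 nM final, 1 h RT; SA-donor 24 ug/ml final, 30 min dark RT; read ex 680/em 615.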

[14] = target: Luciferin 4-monooxygenase (Photinus pyralis) (UniProt P08659); test: Firefly luciferase counterscreen qHTS: Assay Interference Panel against the NCATS CANVASS Library (AID 1347363)
Chain of Luciferin 4-monooxygenase (Photinus pyralis) (P08659 whole entry, looked up): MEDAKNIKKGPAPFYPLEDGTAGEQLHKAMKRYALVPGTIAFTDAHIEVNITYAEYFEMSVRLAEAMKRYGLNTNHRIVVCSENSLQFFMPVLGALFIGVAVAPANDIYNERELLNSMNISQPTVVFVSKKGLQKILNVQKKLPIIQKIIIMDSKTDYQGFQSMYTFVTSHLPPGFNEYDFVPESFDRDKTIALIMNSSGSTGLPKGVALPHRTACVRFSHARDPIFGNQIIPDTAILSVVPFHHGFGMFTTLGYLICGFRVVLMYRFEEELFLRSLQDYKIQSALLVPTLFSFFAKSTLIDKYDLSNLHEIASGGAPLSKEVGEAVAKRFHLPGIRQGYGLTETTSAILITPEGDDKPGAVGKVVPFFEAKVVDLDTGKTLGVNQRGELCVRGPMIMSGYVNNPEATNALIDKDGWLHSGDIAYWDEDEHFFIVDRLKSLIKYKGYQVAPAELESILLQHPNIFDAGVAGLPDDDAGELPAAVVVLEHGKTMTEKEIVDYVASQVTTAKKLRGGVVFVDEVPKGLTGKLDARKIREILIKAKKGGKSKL
Procedure, shortened: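 Luminescence inhibition readout: compounds (11-point qHTS) sat 15 min at room temperature with substrate mix (0.013 mM luciferin and ATP), then firefly luciferase was added and signal read 5 min later.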

[15] = KB-8-5-11 Cancer Cell Toxicity qHTS against the NCATS CANVASS Library (AID 1347364); also: nearly all actives have a fitted effect of over 75% in size
Procedure, shortened: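 Viability read as CellTiter-Glo luminescence after 72 h at 37 °C, 5% CO2. 11-point compound series on 500 KB-8-5-11 cells/well in DMEM/10% FBS. Follow-up plating included 1 uM tariquidar in the medium.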

[16] = KB-3-1 Cancer Cell Toxicity qHTS against the NCATS CANVASS Library (AID 1347366); settings: KB-3-1 viability, CellTiter-Glo luminescence, 72 h; at 46.1 µM (top of the series); also: nearly all actives have a fitted effect of over 75% in size
Procedure, shortened: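 Seed KB-3-1 cells at 500/well in DMEM with 10% FBS, add compounds, incubate 72 hr at 37C and 5% CO2, then add CellTiter-Glo and read luminescence after 10 minutes.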

[17] = qHTS for ATAD5 Agonist screened against the NCATS CANVASS Library (AID 1347367);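 also: luciferase reporter driven by ATAD5 which rises upon DNA damage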
Procedure, shortened: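 Step one plated reporter cells and let them acclimate 5hr. Step two pinned compounds with MMS as positive and 0.46% DMSO as negative control. After 16hr incubation, fluorescence viability then luminescence were read.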

[18] = qHTS for ATAD5 Antagonist screened against the NCATS CANVASS Library (AID 1347370);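 also: HEK293T cells carrying an ATAD5 luciferase reporter co-treated with 10 µM 5-fluorouridine; nearly all actives have a fitted effect of over 65% in size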
Procedure, shortened: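 Compounds (11-point) co-dosed with 10 µM 5-FUrd for 16 h at 37 °C onto HEK293T-ATAD5 luciferase reporter cells. Viability measured by CellTiter-Fluor fluorescence, then ATAD5 reporter signal by luminescence.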

[19] = target: Nuclear receptor subfamily 1 group I member 3 (Homo sapiens) (UniProt Q14994); test: qHTS for Constitutive Androstane Receptor (CAR) Agonist screened against the NCATS CANVASS Library (AID 1347373);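 also: every well also contained 1.5 µM PK11195 alongside the test compound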
Procedure, shortened: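 Agonist mode with 1.5uM PK11195 present: compounds for 24hr on HepG2-hCAR-CYP2B6 cells. CellTiter-Fluor fluorescence (ex 405, em 540 nm) gives viability; ONE-Glo luminescence reports CAR activation.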

[20] = qHTS for Hypoxia signaling pathway (HIF-1) antagonists against the NCATS CANVASS Library (AID 1347374);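 also: HRE-bla ME-180 cells stimulated with cobalt chloride to stabilize HIF-1alpha; nearly all actives have a fitted effect of over 60% in size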
Procedure, shortened: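 Antagonism scored as loss of CoCl2-driven (60 uM stock added) HRE beta-lactamase signal, read by CCF4 FRET at 460/530 nm. Compounds were tested in an 11-point series on ME-180 reporter cells for 17 hrs at 37C, with parallel CellTiter-Glo cytotoxicity.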

Measured: Potency

O=c1cc(-c2ccccc2)oc2c(O)c(O)ccc12
inactive: [1] | [5] | [6] | [7] | [8] | [9] | [11] | [13]
active: [2] 4.18 µM | [3] 9.35 µM | [4] 13.1 µM | [10] 34.4 µM | [12] 0.0067 µM

O=C(O)c1cc(O)c(O)c(O)c1
inactive: [1] | [14] | [15] | [2] | [16] | [17] | [3] | [18] | [5] | [6] | [19] | [20] | [7] | [8] | [9] | [10] | [11] | [13]
active: [12] 0.0053 µM
